Assay outcomes from PubChem.
AmpC detergent – qHTS Inhibitors of AmpC Beta-Lactamase (assay with detergent) | AmpC hydrolysis of nitrocefin, absorbance 480 nm, 0.01% Triton | Potency, µM (series often up to 114 µM), most hits filed as inhibitors | 370,000 tested, 0.041% active | AID 485294, 2010; further: nearly all actives have a fitted effect of over 25% in size
Target sequence (P00811 whole entry, looked up): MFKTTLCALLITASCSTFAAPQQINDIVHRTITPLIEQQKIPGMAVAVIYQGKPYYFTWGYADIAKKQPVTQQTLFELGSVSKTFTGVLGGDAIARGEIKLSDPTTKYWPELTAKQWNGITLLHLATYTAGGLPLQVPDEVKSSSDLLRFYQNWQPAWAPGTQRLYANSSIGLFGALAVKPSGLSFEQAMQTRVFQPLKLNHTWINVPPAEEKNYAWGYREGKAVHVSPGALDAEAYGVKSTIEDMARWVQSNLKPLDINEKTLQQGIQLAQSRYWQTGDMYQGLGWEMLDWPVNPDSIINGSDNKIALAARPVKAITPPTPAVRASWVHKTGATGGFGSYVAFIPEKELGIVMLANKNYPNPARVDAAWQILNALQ
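20 mM phosphate pH 7.0 + 0.01% (detergent screen) or 0.0001% Triton X-100; 5.3 nM AmpC reagent; cpd preinc 15 min RT; nitrocefin (800 uM stock) to start; A480 q20 s × 4 min; Activity was normalised to no-enzyme and no-compound control wells.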
VACV Venus inh – qHTS for Stage-Specific Inhibitors of Vaccinia Orthopoxvirus: Venus Reporter Primary qHTS; 330,000 tested, 0.46% active; Potency, µM (highest dose often 36.5 µM), usual class: inhibitors; AID 720580, 2013; Vaccinia virus Venus reporter expression, fluorescence; calls by dose curve; tested in A549 cells; further: nearly all actives have a fitted effect of over 30% in size
AmpC inh no detg – qHTS Inhibitors of AmpC Beta-Lactamase (assay without detergent); P00811; AmpC nitrocefin hydrolysis, absorbance 480 nm, 0.0001% Triton; Potency, µM (series often up to 57.1 µM), most hits filed as inhibitors; 330,000 tested, 0.52% active; AID 485341, 2010; further: nearly all actives have a fitted effect of over 20% in size
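AmpC (5.3 nM in the dispensed reagent) in 20 mM phosphate pH 7.0 with 0.01% (detergent screen) or 0.0001% Triton X-100 was preincubated with compounds for 15 min at room temperature. Nitrocefin was then added from an 800 uM solution, and hydrolysis was followed at 480 nm.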
SARS PLpro yeast – qHTS of Yeast-based Assay for SARS-CoV PLP; S. cerevisiae expressing SARS-CoV PLpro, growth rescue; Potency, µM (top dose mostly 32.9 µM), hits mostly activators; 330,000 tested, 0.19% active; calls by dose curve; further: nearly all actives have a fitted effect of over 55% in size
Vaccinia mCherry – qHTS for Stage-Specific Inhibitors of Vaccinia Orthopoxvirus: mCherry Reporter Primary qHTS; Vaccinia virus mCherry reporter infection, fluorescence; Potency, µM (titrated, usually from 36.5 µM), actives largely listed as inhibitors; 310,000 tested, 0.63% active; AID 720579, 2013; calls by dose curve; tested in A549 cells; further: nearly all actives have a fitted effect of over 35% in size
AMA1-RON2 inh – qHTS for Inhibitors of AMA1-RON; Towards Development of Antimalarial Drug Lead: Primary Screen | AlphaScreen AMA1-biotinylated RON2 peptide binding | 360,000 tested, 0.2% active | Potency, µM (highest dose often 58.2 µM), most hits filed as inhibitors | Plasmodium falciparum AMA1 (3D7) - RON2 peptide interaction; further: nearly all actives have a fitted effect of over 45% in size
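AMA1 (3D7) with his tag at 25 nM final met compounds first, then biotinylated RON2 peptide at 25 nM; detection used donor plus acceptor beads, 10 µg/mL apiece, read by AlphaScreen after 30 min at room temperature.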
Hits are given with their value; - = inactive; ? = inconclusive; . = no result shown; [ ] = another dose, or the depositor's remark. In the library only some 1.3% were active in any assay of this set; here they are far more common. Unless noted, the call rests on the fitted dose curve; in most records, active means well fitted curve in the direction sought with a large enough effect; inconclusive means small, poorly fitted or top-dose-only effect, or another doubt; inactive means no such curve, though single readings can be large; an effect the other way counts as inactive or inconclusive.

SMILES	AmpC detergent	VACV Venus inh	AmpC inh no detg	SARS PLpro yeast	Vaccinia mCherry	AMA1-RON2 inh
COc1ccc(-c2cc(C(=O)N/N=C/c3sccc3C)c3ccccc3n2)c(OC)c1	-	-	-	-	28µM	-
COc1cccc(C2CC(c3c(-c4ccccc4)c4cc(Cl)ccc4[nH]c3=O)=NN2S(C)(=O)=O)c1OC (stereo not given)	-	?	-	-	.	-
Cc1cc(-c2ccnc(-n3ncc(C(=O)N(C)Cc4nccs4)c3C)n2)c(C)s1	.	-	.	.	-	.
Cc1cc(C)c(S(=O)(=O)/N=C2\C=C(Nc3ccc(C(=O)O)cc3)C(=O)c3ccccc32)c(C)c1	-	?	13µM	-	?	?
CC(=O)N1CCCc2cc(S(=O)(=O)N3CCC(C(=O)NCc4ccccc4Cl)CC3)ccc21	-	-	.	.	-	.
CCC(=O)c1ccc(N2CCN(C(=O)c3ccccc3F)CC2)c(F)c1	-	-	-	-	-	-
Cc1cccc(N(C(=O)Cn2nnc3ccccc32)C(C(=O)NC(C)(C)C)c2ccsc2)c1C (stereo not given)	-	-	0.224µM	?	-	-
C=C1[C@@H](O)[C@H](CC(C)C)N(Cc2ccccc2Br)S1(=O)=O	.	10µM	.	.	?	-
Cc1cccc(NS(=O)(=O)c2ccc(C)c(C(=O)OCC(=O)Nc3cc(C)on3)c2)c1	?	-	-	-	22µM	-
CCN(CC)c1ccc(S(=O)(=O)Nc2cc(Cl)ccc2Cl)cc1NC(=S)NC(=O)C1CCCC1	?	-	25µM	-	-	-[11.6 µM]
Cc1ccc(-c2nc(CS(=O)(=O)CC(=O)N3CC(C)CC(C)C3)c(C)o2)cc1 (stereo not given)	-	-	39.8µM	-	-	-
CC1(C)CC(=O)C(C2C3=C(CC(C)(C)CC3=O)Oc3ccccc32)C(=O)C1 (stereo not given)	-	-	-	-	?	-
Cc1ccc(CNc2nc(CN3CCNC(=O)C3)nc3ccccc23)o1	.	-	.	.	-	.
Cc1cc(Cl)ccc1OCC(=O)Nc1cccc(-c2nc3ccccc3o2)c1	.	?	.	.	-	.
Cc1cc(C(=O)Nc2cccc(-c3nc(CNC(=O)c4ccccc4C(F)(F)F)c(C)o3)c2)c(C)o1	.	-	.	.	-	.
COC(=O)C12OCC34C(CC5C(C)=C(O)C(=O)CC5(C)C3C(O)C1O)OC(=O)C(OC(=O)C=C(C)C)C24 (stereo not given)	.	?	.	.	32µM	-
C[C@]12c3[nH]c4ccc(Cl)cc4c3CCN1C(=O)[C@@H](CC(=O)NCC13CC4CC(CC(C4)C1)C3)C[C@@H]2C(=O)N1CCOCC1	.	12.6µM	-	-	?	-
CC1=CC(C)(C)Nc2ccc(C)cc21	-	-	-	-	-	-
COc1ccc(C(NC(=O)C(C)C)c2ccc3cccnc3c2O)cc1 (stereo not given)	-	?	-	?	4.5µM	-
c1cncc(-c2csc(NCc3ccco3)n2)c1	-	-	-	-	-	-
COc1cccc(O)c1CN1CCC2(CC1)c1ccccc1[C@@H](NC(=O)c1ccsc1)[C@@H]2OC	.	-	.	.	-	.
COc1ccc(/C=N/NC(=O)c2ccc(-c3ccccc3)cc2)cc1O	-	-	35µM	-	-	-
CN1c2ccccc2N(C)C1(C)c1ccccc1	-	-	-	-	-	?
CCOC(=O)Nc1ccc2c(c1)N(C(=O)CCN(CC)CC)c1ccccc1S2=O (stereo not given)	-	?	-	-	10µM	-
Cc1cc(NC(=O)COC(=O)c2cc([N+](=O)[O-])ccc2N2CCOCC2)ccc1Br	?	-	31.6µM	-	?	-
SMILES	AmpC detergent	VACV Venus inh	AmpC inh no detg	SARS PLpro yeast	Vaccinia mCherry	AMA1-RON2 inh
c1cc2c(cc1NC1=NCCO1)CCCC2	.	4µM	.	.	?	-
O=C(Cn1cc(C(=O)c2ccco2)c2ccccc21)Nc1ccccc1F	-	-	28µM	-	-	-
CSc1ccn(CCC(=O)O)c(=O)n1	-	-	-	10µM	-	-
COC(=O)c1ccc(NC(=O)CSc2nc3cc4ccccc4cc3[nH]2)cc1	-	-	.	.	-	.
CCOC(=O)c1c(C)[nH]c2cc(Br)c(O)cc12	?	.	-	-	.	-
COc1cc(=O)n2c(c1C(=O)N(C)Cc1ccsc1)CCN(Cc1c(C)nc3sccn13)CC2	.	-	.	.	-	.
O=c1c2ccccc2sn1-c1ccc(Cl)c(S(=O)(=O)N2CCOCC2)c1	.	-	.	.	-	.
C/C(=N\Nc1nc2ccccc2s1)c1cccs1	-	-	-	-	-	?
C=CCOC(=O)C1=C(C)NC(=S)NC1/C=C/c1ccccc1 (stereo not given)	-	-	-	-	?	-
C#CCN(C[C@@H]1[C@@H](OC(=O)NCc2ccccc2F)[C@@H](OC(=O)NCc2ccccc2F)Cn2c(=O)ccc(=O)n21)S(=O)(=O)c1ccc(C)cc1	.	7.1µM	.	.	?	-
NS(=O)(=O)c1ccc(NCc2ccccc2OCc2ccccc2F)cc1	-	-	-	-	-	-
COC(=O)C12OCC34C(CC5C(C)=C(O)C(=O)CC5(C)C3C(O)C1O)OC(=O)C(OC(=O)/C=C(\C)C(C)C)C24 (stereo not given)	.	1.3µM	.	.	?	-
COc1ccccc1NC(=O)Cn1c(=O)oc2ccccc21	-	-	0.4µM	-	-	-
C=CC(=O)Nc1cccc(Oc2cc(Cl)nc3[nH]ccc23)c1	.	1.6µM	-	-	?	-
CCOc1ccc(C(=O)C(CN2CCOCC2)c2ccccc2)cc1 (stereo not given)	?	?	-	-	10µM	-
COc1ccccc1Nc1ccc2c(O)cc(S(=O)(=O)O)cc2c1	.	-	.	.	-	20µM
COc1cc(NC(=O)Cn2nc(Cc3cccnc3)c3ccccc3c2=O)cc(OC)c1OC	-	-	-	-	-	-
CCn1c(=S)sc2c(=O)n(CC(=O)Nc3cccc(OC)c3)c(C)nc21	-	-[7.34 µM]	-	-	-[7.34 µM]	-
COc1ccc(/C=C(/CC(=O)Nc2ccccc2)c2nc3ccccc3s2)cc1	?	-	-	-	-	-
COc1ccc(NS(=O)(=O)c2ccc3[nH]c(=O)ccc3c2)cc1OC	-	-	.	.	-	.
CCOC(=O)N1CCC2(CC1)C(C#N)=C(N)Oc1n[nH]c(CSc3ccc(C)cc3)c12	-	-	-	-	-	-
Cc1ccc(-c2nc(CS(=O)(=O)CC(=O)N3CCN(C)CC3)c(C)o2)cc1	-	.	-	-	.	-
CN(CC1COCCO1)C(=O)c1cnn(-c2nccc(-c3ccccc3C(F)(F)F)n2)c1C1CC1 (stereo not given)	.	-	.	.	-	.
COc1ccccc1CN1CCCC(n2cc(C(=O)N3CCCC3)nn2)C1 (stereo not given)	.	-	.	.	-	.
S=C(Nc1ccc(Oc2ccc(NC(=S)NC3CCCCC3)cc2)cc1)NC1CCCCC1	-	-	-	11µM	-	-[2.32 µM]
